PubChem BioAssay (NCATS)
Inconclusive results are not listed. Activity calls are given as the source filed them. Calls follow the shape of the dose curve; as a rule, active = well fitted curve in the direction sought with a large enough effect; inconclusive = small, poorly fitted or top-dose-only effect, or another doubt; inactive = no such curve, though single readings can be large; an effect the other way counts as inactive or inconclusive.

Legend:
[1] = target: Rap guanine nucleotide exchange factor 3 (Homo sapiens) (UniProt O95398); test: Confirmatory qHTS for antagonist of cAMP-regulated guanine nucleotide exchange factor 3 (EPAC1) (AID 1645880); also: nearly all actives have a fitted effect of over 55% in size; also: potency is read from the fitted curve at half-maximal effect
How it was run: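 Nucleotide exchange uses 100 nM EPAC1, 250 nM RAP1B-BODIPY-GDP and 50 uM GDP, with compounds in a concentration-titration series. After 5 min at room temperature, fluorescence (480 nm ex/540 nm em) is read every 5 min for 30 min. Data are normalized to control ATA and DMSO.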

[2] = target: Rap guanine nucleotide exchange factor 3 (Homo sapiens) (UniProt O95398); test: Confirmatory qHTS for agonist of cAMP-regulated guanine nucleotide exchange factor 3 (EPAC1) (AID 1645881);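 also: EPAC1 catalysed release of BODIPY-GDP from Rap1B seen as fluorescence loss; 100% = effect of cAMP agonist control; nearly all actives have a fitted effect of over 75% in size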
[3] = target: Rap guanine nucleotide exchange factor 4 (Homo sapiens) (UniProt Q8WZA2); test: Confirmatory qHTS for agonist of cAMP-regulated guanine nucleotide exchange factor 4 (EPAC2) (AID 1645884);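 also: nucleotide exchange releases bodipy-GDP from Rap1 and this lowers its fluorescence; % is scaled to controls: 0 for no effect and ±100 for the full control effect; nearly all actives have a fitted effect of over 65% in size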
[4] = target: Rap guanine nucleotide exchange factor 4 (Homo sapiens) (UniProt Q8WZA2); test: Confirmatory qHTS for antagonist of cAMP-regulated guanine nucleotide exchange factor 4 (EPAC2) (AID 1645885); also: nearly all actives have a fitted effect of over 25% in size; also: potency is read from the fitted curve at half-maximal effect; as to activity change, negative = inhibition: % is scaled to controls: 0 for no effect and ±100 for the full control effect
[5] = target: Rap guanine nucleotide exchange factor 3 (Homo sapiens) (UniProt O95398); test: Counterscreen qHTS for antagonist of cAMP-regulated guanine nucleotide exchange factor 3 (EPAC1) (AID 1645888);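 also: fluorescence loss as bound BODIPY-GDP is released from Rap1B; % of control where 0% means no effect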
How it was run: (§1)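 Measured: fluorescence of BODIPY-GDP bound to Rap1B, which falls as exchange proceeds. Conditions include 50 uM competing GDP, 5 and 30 min reads, and a later cAMP challenge for antagonist detection.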

[6] = target: Rap guanine nucleotide exchange factor 3 (Homo sapiens) (UniProt O95398); test: Counterscreen qHTS for agonist of cAMP-regulated guanine nucleotide exchange factor 3 (EPAC1) (AID 1645889); also: % of control where 0% means no effect; nearly all actives have a fitted effect of over 40% in size
How it was run: as §1

Chain of Rap guanine nucleotide exchange factor 3 (Homo sapiens) (O95398 whole entry, looked up): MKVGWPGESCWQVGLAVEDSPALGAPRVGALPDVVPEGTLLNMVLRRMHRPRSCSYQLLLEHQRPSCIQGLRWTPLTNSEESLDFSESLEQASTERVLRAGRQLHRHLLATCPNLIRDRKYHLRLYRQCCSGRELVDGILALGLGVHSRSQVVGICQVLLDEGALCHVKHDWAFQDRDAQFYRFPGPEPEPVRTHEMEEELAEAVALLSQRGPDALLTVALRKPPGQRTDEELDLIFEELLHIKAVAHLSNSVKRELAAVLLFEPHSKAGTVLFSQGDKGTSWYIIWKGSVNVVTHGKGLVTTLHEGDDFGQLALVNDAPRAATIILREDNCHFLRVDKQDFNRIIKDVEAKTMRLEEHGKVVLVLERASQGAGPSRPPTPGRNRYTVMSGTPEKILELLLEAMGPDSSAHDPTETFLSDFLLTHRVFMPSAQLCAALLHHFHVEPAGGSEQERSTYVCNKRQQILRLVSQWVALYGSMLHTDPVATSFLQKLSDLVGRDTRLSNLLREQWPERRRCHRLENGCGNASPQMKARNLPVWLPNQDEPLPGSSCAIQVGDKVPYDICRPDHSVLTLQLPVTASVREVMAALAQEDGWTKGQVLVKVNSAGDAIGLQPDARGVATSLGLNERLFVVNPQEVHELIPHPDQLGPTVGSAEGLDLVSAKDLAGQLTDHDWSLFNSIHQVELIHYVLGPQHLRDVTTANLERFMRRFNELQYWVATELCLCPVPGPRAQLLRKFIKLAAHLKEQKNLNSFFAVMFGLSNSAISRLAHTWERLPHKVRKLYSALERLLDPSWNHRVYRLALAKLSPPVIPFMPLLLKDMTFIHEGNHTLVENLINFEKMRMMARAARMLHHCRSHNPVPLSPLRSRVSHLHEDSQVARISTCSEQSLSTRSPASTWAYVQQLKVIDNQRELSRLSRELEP
Chain of Rap guanine nucleotide exchange factor 4 (Homo sapiens) (Q8WZA2 whole entry, looked up): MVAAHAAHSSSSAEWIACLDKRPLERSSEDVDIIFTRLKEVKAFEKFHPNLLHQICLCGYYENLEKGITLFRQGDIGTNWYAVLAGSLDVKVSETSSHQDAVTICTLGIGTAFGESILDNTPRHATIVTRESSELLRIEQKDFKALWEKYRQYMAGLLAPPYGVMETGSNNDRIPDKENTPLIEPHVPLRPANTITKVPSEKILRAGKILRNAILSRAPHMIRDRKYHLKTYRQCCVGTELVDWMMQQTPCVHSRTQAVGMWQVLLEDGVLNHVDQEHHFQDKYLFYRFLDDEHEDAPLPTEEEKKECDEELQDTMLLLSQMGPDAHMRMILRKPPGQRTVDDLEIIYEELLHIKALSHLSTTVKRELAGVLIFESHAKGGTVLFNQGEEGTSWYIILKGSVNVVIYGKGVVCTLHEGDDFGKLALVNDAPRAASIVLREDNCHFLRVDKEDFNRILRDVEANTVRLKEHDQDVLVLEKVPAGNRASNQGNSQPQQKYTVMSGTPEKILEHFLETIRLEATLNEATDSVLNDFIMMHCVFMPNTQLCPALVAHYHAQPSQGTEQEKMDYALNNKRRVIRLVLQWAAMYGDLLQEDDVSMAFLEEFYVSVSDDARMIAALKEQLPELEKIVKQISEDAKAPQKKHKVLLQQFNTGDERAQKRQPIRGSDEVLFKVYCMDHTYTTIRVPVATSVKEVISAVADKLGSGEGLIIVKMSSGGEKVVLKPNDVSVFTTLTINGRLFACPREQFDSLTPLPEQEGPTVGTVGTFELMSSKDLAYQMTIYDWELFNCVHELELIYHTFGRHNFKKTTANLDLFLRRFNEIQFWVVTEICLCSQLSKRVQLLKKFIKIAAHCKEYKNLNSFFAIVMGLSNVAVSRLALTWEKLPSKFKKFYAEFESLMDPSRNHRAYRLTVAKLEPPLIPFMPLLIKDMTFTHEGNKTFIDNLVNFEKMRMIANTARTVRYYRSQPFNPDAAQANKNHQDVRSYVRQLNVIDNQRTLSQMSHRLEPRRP

O=C1CC(c2ccccc2C(F)(F)F)c2c(c3ccccc3[nH]c2=O)O1 (centres undefined)
inactive: Potency [1] | Potency [2] | Potency [3] | Potency [4] | Potency [5] | Potency [6]

CCOc1cc(/C=N/Nc2ccc(S(=O)(=O)Nc3ccccc3C(=O)O)cc2[N+](=O)[O-])cc(Cl)c1O
inactive: Potency [2] | Potency [3] | Potency [4] | Potency [5] | Potency [6]
active: Potency [1] 33.8 µM

O=C(Nc1cc(C(=O)Nc2ccccc2C(=O)O)cc(C(=O)Nc2ccccc2C(=O)O)c1)c1ccccc1
inactive: Potency [2] | activation [3] 5.98% [at 17.1 µM, percent relative to cAMP agonist control] | Potency [4] | activity change, negative = inhibition [5] 11.5% [at 30.8 µM] | activation [6] 19.7% [at 30.8 µM]
active: Potency [1] 2.24 µM

O=C(CCCCCl)Nc1c2c(nc3ccccc13)CCC2
inactive: Potency [1] | Potency [2] | activation [3] 1.22% [at 17.1 µM, percent relative to cAMP agonist control] | Potency [4] | activity change, negative = inhibition [5] -8.13% [at 30.8 µM] | activation [6] -2.96% [at 30.8 µM]

O=C(OC1CCOC1=O)c1ccc(-c2nc3ccccc3s2)s1 (centres undefined)
inactive: Potency [1] | Potency [2] | Potency [3] | outcome [4] inactive [at 12.7 µM] | Potency [5] | Potency [6]

CC1(C(=O)NS(=O)(=O)c2ccc3ccccc3c2)CCN1C(=O)C1(c2ccc(Cl)cc2)CCC1 (centres undefined)
inactive: Potency [2] | Potency [3] | Potency [4] | Potency [5] | Potency [6]
active: Potency [1] 37.9 µM

Cc1noc(C)c1CSc1ncnc2sc(C)c(C)c12
inactive: Potency [1] | Potency [2] | Potency [3] | Potency [4] | Potency [5] | Potency [6]

NN=C1c2ccccc2C(=O)C1C(=O)C(c1ccccc1)c1ccccc1 (centres undefined)
active: Potency [1] 42.6 µM
inactive: Potency [2] | Potency [3] | Potency [4] | Potency [5] | Potency [6]

COc1ccc(-c2nnc(SCC(=O)c3ccco3)n2-c2ccccc2)cc1
inactive: Potency [1] | Potency [2] | activation [3] 3.77% [at 17.1 µM, percent relative to cAMP agonist control] | Potency [4] | activity change, negative = inhibition [5] -13.6% [at 30.8 µM] | activation [6] 4.19% [at 30.8 µM]

O=C(O)CN1C(=O)/C(=C\c2cccc(OCc3ccccc3F)c2)SC1=S
active: Potency [1] 42.6 µM | Potency [4] 84.9 µM
inactive: Potency [2] | Potency [3] | Potency [5] | Potency [6]

Cn1cc([C@]2(O)C(=O)Nc3ccc(F)cc32)c2ccccc21
inactive: Potency [1] | Potency [2] | activation [3] -4.66% [at 17.1 µM, percent relative to cAMP agonist control] | Potency [4] | activity change, negative = inhibition [5] -17.1% [at 30.8 µM] | activation [6] 12.7% [at 30.8 µM]

O=c1[nH]c(/C=C/c2cccc([N+](=O)[O-])c2)c([N+](=O)[O-])c(=O)[nH]1
active: Potency [1] 16.9 µM
inactive: Potency [2] | Potency [3] | Potency [4] | Potency [5] | Potency [6]

NS(=O)(=O)c1ccc(-c2cccc(/C=C3\SC(=O)NC3=O)c2)cc1
inactive: Potency [2] | Potency [3] | Potency [4] | Potency [5] | Potency [6]
active: Potency [1] 33.8 µM

CCOC(=O)c1ccc(NC(=O)CSc2nc(=O)n3cccc(C)c3n2)cc1
inactive: Potency [1] | Potency [2] | Potency [3] | Potency [4] | Potency [5] | Potency [6]

CN(Cc1ccccc1)S(=O)(=O)c1ccc(Cl)c(C(=O)NCc2ccncc2)c1
inactive: Potency [1] | Potency [2] | Potency [3] | Potency [4] | Potency [5] | Potency [6]

Cn1c(Cc2cccs2)nnc1SCc1nc2ccccc2[nH]1
inactive: Potency [1] | Potency [2] | activation [3] 2.48% [at 17.1 µM, percent relative to cAMP agonist control] | Potency [4] | activity change, negative = inhibition [5] -1.2% [at 30.8 µM] | activation [6] 30.7% [at 30.8 µM]

O=C(COC(=O)c1cccc(-n2cnnn2)c1)c1ccc(F)cc1
inactive: Potency [1] | Potency [2] | activation [3] 8.21% [at 17.1 µM, percent relative to cAMP agonist control] | Potency [4] | activity change, negative = inhibition [5] -3.01% [at 30.8 µM] | activation [6] 4.41% [at 30.8 µM]

CCOC(=O)c1cc(C(C)(C)C)nc(SC)c1C#N
inactive: Potency [1] | Potency [2] | Potency [3] | Potency [4] | Potency [5] | Potency [6]

O=C(c1ccc(Br)o1)N1CCN(c2ccc3nnc(-c4ccc(F)cc4)n3n2)CC1
inactive: Potency [1] | Potency [2] | activation [3] -1.27% [at 17.1 µM, percent relative to cAMP agonist control] | Potency [4] | activity change, negative = inhibition [5] -4.8% [at 30.8 µM] | activation [6] 25.2% [at 30.8 µM]

COc1cc(/C=C(\C#N)C(=O)NC(C)C)cc(Cl)c1O
inactive: Potency [1] | Potency [2] | Potency [3] | Potency [4] | Potency [5] | Potency [6]

CCc1cccc2sc(NC(=O)c3ccc(N4C(=O)CCC4=O)cc3)nc12
inactive: Potency [1] | Potency [2] | Potency [3] | Potency [4] | Potency [5] | Potency [6]

O=C(O)C1CSC(c2ccco2)N1 (centres undefined)
inactive: Potency [1] | Potency [2] | activation [3] 15.3% [at 17.1 µM, percent relative to cAMP agonist control] | Potency [4] | activity change, negative = inhibition [5] -26.6% [at 30.8 µM] | activation [6] 2.32% [at 30.8 µM]

CC1CC1C(=O)OCC(=O)NNC(=O)COc1ccc(Br)cc1 (centres undefined)
inactive: Potency [1] | Potency [2] | activation [3] 2.41% [at 17.1 µM, percent relative to cAMP agonist control] | Potency [4] | activity change, negative = inhibition [5] 26.9% [at 30.8 µM] | activation [6] 28.1% [at 30.8 µM]

C=CCN(CC=C)Cc1cc(=O)oc2cc(OC)ccc12
inactive: Potency [1] | Potency [2] | activation [3] 5.94% [at 17.1 µM, percent relative to cAMP agonist control] | Potency [4] | activity change, negative = inhibition [5] -16% [at 30.8 µM] | activation [6] -2.24% [at 30.8 µM]

Cc1ccc2nc(-c3ccc(NC(=O)c4ccco4)cc3)[nH]c2c1
inactive: Potency [1] | Potency [2] | activation [3] 7.16% [at 17.1 µM, percent relative to cAMP agonist control] | Potency [4] | activity change, negative = inhibition [5] -13% [at 30.8 µM] | activation [6] 29.2% [at 30.8 µM]

CC(=O)C1=C(c2ccc(C)cc2)N(C(C)=O)n2c(nnc2C2CCCCC2)S1
inactive: Potency [1] | Potency [2] | Potency [3] | Potency [4] | Potency [5] | Potency [6]

CCc1cccc2cc3c(N)c(C(=O)Nc4ccc(S(=O)(=O)N5CCCC5)cc4)sc3nc12
active: Potency [1] 75.7 µM | Potency [4] 67.5 µM
inactive: Potency [2] | Potency [3] | Potency [5] | Potency [6]

CN(C(=O)COC(=O)/C=C/c1ccc2c(c1)OCO2)c1c(N)n(Cc2ccccc2)c(=O)[nH]c1=O
inactive: Potency [1] | Potency [2] | Potency [3] | Potency [4] | Potency [5] | Potency [6]

COc1cc(/C=C2\SC(=O)N(c3ccccc3Cl)C2=O)cc([N+](=O)[O-])c1O
active: Potency [1] 47.8 µM | Potency [4] 42.6 µM
inactive: Potency [2] | Potency [3] | Potency [5] | Potency [6]

CC(C)(C)c1ccc(C(CC(=O)O)NC(=O)CSc2ccccc2)cc1 (centres undefined)
inactive: Potency [1] | Potency [2] | Potency [3] | Potency [4] | Potency [5] | Potency [6]

O=C(O)c1ccc(/C=N/N2CCN(Cc3cccc4ccccc34)CC2)cc1
inactive: Potency [1] | Potency [2] | activation [3] 4.54% [at 17.1 µM, percent relative to cAMP agonist control] | Potency [4] | activity change, negative = inhibition [5] -6.71% [at 30.8 µM] | activation [6] 4.41% [at 30.8 µM]

Cc1ccc(-n2nc3c(=O)n(CCCC(=O)NCc4ccccc4C)nc(C)c3c2C)cc1
inactive: Potency [1] | Potency [2] | Potency [3] | Potency [4] | Potency [5] | Potency [6]

COC(=O)c1sc(-c2ccc(C(C)(C)C)cc2)cc1NC(=O)c1ccccc1C(=O)O
active: Potency [1] 50.1 µM
inactive: Potency [2] | activation [3] 5.26% [at 17.1 µM, percent relative to cAMP agonist control] | Potency [4] | activity change, negative = inhibition [5] -19.7% [at 30.8 µM] | activation [6] 9.25% [at 30.8 µM]

CC(=O)Nc1nc(C)c(Oc2ccc(Cl)cc2Cl)c(=O)[nH]1
inactive: Potency [1] | Potency [2] | activation [3] 0% [at 17.1 µM, percent relative to cAMP agonist control] | Potency [4] | activity change, negative = inhibition [5] -5.48% [at 30.8 µM] | activation [6] 7.36% [at 30.8 µM]
